# Where a chain is given by its changes, count along the chain named.
# Key:
# Test in all cases: PBM; 200 nM protein, PBS
# Conditions in all cases: dsDNA, one strand shown
# [1] = biological target: CRX (Homo sapiens, UniProt O43186 26-111)
# [2] = biological target: T1, SIX6 (Homo sapiens, UniProt O95475 114-200, L167I)
# T1 sequence: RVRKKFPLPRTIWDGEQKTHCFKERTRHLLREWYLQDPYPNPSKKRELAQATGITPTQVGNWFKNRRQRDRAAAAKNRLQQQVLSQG
# [3] = biological target: T2, SIX6 (Homo sapiens, UniProt O95475 114-200, L143V)
# T2 sequence: T1 sequence with L30V, I54L
# [4] = biological target: ALX4 (Homo sapiens, UniProt Q9H161 200-286)
# ALX4 (Homo sapiens, UniProt Q9H161 200-286), sequence (Q9H161 200-286): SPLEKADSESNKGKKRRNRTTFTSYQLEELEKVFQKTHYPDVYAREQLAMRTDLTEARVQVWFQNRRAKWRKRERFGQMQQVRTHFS
# [5] = biological target: T3, SIX6 (Homo sapiens, UniProt O95475 114-200, H141N)
# T3 sequence: T1 sequence with H28N, I54L
# [6] = biological target: T4, SIX6 (Homo sapiens, UniProt O95475 114-200, T165P)
# T4 sequence: T1 sequence with T52P, I54L
# [7] = biological target: T5, SIX6 (Homo sapiens, UniProt O95475 114-200, L167M)
# T5 sequence: T1 sequence with I54M
# [8] = biological target: T6, SIX6 (Homo sapiens, UniProt O95475 114-200, L143M)
# T6 sequence: T1 sequence with L30M, I54L
# [9] = biological target: T7, SIX6 (Homo sapiens, UniProt O95475 114-200, L143I)
# T7 sequence: T1 sequence with L30I, I54L
# [10] = biological target: ALX4 (Homo sapiens, UniProt Q9H161 200-286, Q225E)
# ALX4 (Homo sapiens, UniProt Q9H161 200-286, Q225E), sequence (Q9H161 200-286 Q225E): as the sequence (Q9H161 200-286) above, with Q26E counted along it
# [11] = biological target: T8, SIX6 (Homo sapiens, UniProt O95475 114-200, T165G)
# T8 sequence: T1 sequence with T52G, I54L
# [12] = biological target: T9, SIX6 (Homo sapiens, UniProt O95475 114-200, T139Q)
# T9 sequence: T1 sequence with T26Q, I54L
# [13] = biological target: CRX (Homo sapiens, UniProt O43186 26-111, E42D)
# CRX (Homo sapiens, UniProt O43186 26-111, E42D), sequence (O43186 26-111 E42D): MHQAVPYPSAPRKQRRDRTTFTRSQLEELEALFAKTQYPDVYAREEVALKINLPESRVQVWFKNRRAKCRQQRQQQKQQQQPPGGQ
# [14] = biological target: T10, SIX6 (Homo sapiens, UniProt O95475 114-200, T165A)
# T10 sequence: T1 sequence with T52A, I54L
# [15] = biological target: T11, SIX6 (Homo sapiens, UniProt O95475 114-200, L167V)
# T11 sequence: T1 sequence with I54V
# [16] = biological target: T12, SIX6 (Homo sapiens, UniProt O95475 114-200)
# T12 sequence: T1 sequence with I54L
# [17] = biological target: T13, SIX6 (Homo sapiens, UniProt O95475 114-200, T165I)
# T13 sequence: T1 sequence with T52I, I54L
# [18] = biological target: CRX (Homo sapiens, UniProt O43186 26-111, R41L)
# CRX (Homo sapiens, UniProt O43186 26-111, R41L), sequence (O43186 26-111 R41L): as the sequence (O43186 26-111 E42D) above, with R16L, D17E counted along it
# [19] = biological target: T14, VENTX (Homo sapiens, UniProt O95231 78-163, R121Q)
# T14 sequence: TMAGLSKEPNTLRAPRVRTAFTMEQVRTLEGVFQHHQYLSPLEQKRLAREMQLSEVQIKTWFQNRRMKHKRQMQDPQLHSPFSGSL
# [20] = biological target: T15, VENTX (Homo sapiens, UniProt O95231 78-163)
# T15 sequence: T14 sequence with Q44R
# [21] = biological target: T16, VENTX (Homo sapiens, UniProt O95231 78-163, Y115F)
# T16 sequence: T14 sequence with Y38F, Q44R
# [22] = biological target: HOXB9 (Homo sapiens, UniProt P17482 171-250, T197M)
# HOXB9 (Homo sapiens, UniProt P17482 171-250, T197M), sequence (P17482 171-250 T197M): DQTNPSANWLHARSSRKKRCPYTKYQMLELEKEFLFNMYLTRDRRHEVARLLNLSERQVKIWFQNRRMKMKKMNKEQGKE
# [23] = biological target: HOXA2 (Homo sapiens, UniProt O43364 129-215, R185T)
# HOXA2 (Homo sapiens, UniProt O43364 129-215, R185T), sequence (O43364 129-215 R185T): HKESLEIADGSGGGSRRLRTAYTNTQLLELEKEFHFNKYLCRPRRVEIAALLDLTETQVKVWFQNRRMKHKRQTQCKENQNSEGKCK
# [24] = biological target: HOXB9 (Homo sapiens, UniProt P17482 171-250)
# HOXB9 (Homo sapiens, UniProt P17482 171-250), sequence (P17482 171-250): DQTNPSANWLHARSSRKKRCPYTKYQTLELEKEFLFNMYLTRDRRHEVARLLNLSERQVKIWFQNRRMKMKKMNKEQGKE
# [25] = biological target: ALX3 (Homo sapiens, UniProt O95076 139-225, N203Q)
# ALX3 (Homo sapiens, UniProt O95076 139-225, N203Q), sequence (O95076 139-225 N203Q): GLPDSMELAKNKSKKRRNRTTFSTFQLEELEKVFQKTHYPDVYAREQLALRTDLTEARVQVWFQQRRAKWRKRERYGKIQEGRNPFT
# [26] = biological target: HOXA2 (Homo sapiens, UniProt O43364 129-215, R185K)
# HOXA2 (Homo sapiens, UniProt O43364 129-215, R185K), sequence (O43364 129-215 R185K): as the sequence (O43364 129-215 R185T) above, with T57K counted along it
# [27] = biological target: ALX3 (Homo sapiens, UniProt O95076 139-225)
# ALX3 (Homo sapiens, UniProt O95076 139-225), sequence (O95076 139-225): as the sequence (O95076 139-225 N203Q) above, with Q65N counted along it
# [28] = biological target: ALX3 (Homo sapiens, UniProt O95076 139-225, L168Q)
# ALX3 (Homo sapiens, UniProt O95076 139-225, L168Q), sequence (O95076 139-225 L168Q): as the sequence (O95076 139-225 N203Q) above, with L30Q, Q65N counted along it
# [29] = biological target: HOXB9 (Homo sapiens, UniProt P17482 171-250, R186Q)
# HOXB9 (Homo sapiens, UniProt P17482 171-250, R186Q), sequence (P17482 171-250 R186Q): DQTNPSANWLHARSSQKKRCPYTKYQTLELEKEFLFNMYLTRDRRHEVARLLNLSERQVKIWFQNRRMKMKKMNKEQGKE
# [30] = biological target: ALX3 (Homo sapiens, UniProt O95076 139-225, L168V)
# ALX3 (Homo sapiens, UniProt O95076 139-225, L168V), sequence (O95076 139-225 L168V): as the sequence (O95076 139-225 N203Q) above, with L30V, Q65N counted along it
# [31] = biological target: HOXA2 (Homo sapiens, UniProt O43364 129-215, Y150S)
# HOXA2 (Homo sapiens, UniProt O43364 129-215, Y150S), sequence (O43364 129-215 Y150S): as the sequence (O43364 129-215 R185T) above, with Y22S, T57R counted along it
# [32] = biological target: ALX3 (Homo sapiens, UniProt O95076 139-225, N203S)
# ALX3 (Homo sapiens, UniProt O95076 139-225, N203S), sequence (O95076 139-225 N203S): as the sequence (O95076 139-225 N203Q) above, with Q65S counted along it
# [33] = biological target: HOXA2 (Homo sapiens, UniProt O43364 129-215)
# HOXA2 (Homo sapiens, UniProt O43364 129-215), sequence (O43364 129-215): as the sequence (O43364 129-215 R185T) above, with T57R counted along it
# [34] = biological target: HOXA4 (Homo sapiens, UniProt Q00056 201-287, W262R)
# HOXA4 (Homo sapiens, UniProt Q00056 201-287, W262R), sequence (Q00056 201-287 W262R): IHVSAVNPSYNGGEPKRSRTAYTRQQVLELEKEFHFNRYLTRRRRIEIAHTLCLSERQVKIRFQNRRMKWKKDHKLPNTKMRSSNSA
# [35] = biological target: PITX2 (Homo sapiens, UniProt Q99697 72-157)
# [36] = biological target: HOXA4 (Homo sapiens, UniProt Q00056 201-287)
# HOXA4 (Homo sapiens, UniProt Q00056 201-287), sequence (Q00056 201-287): as the sequence (Q00056 201-287 W262R) above, with R62W counted along it
# CRX (Homo sapiens, UniProt O43186 26-111), sequence (O43186 26-111): as the sequence (O43186 26-111 E42D) above, with D17E counted along it
sequence,measurement,setting,value
CGCACCGC,binding signal,[1],"8.16 upbm affinity estimate (log intensity, higher = more binding, comparable within an allelic series)"
same,binding signal,[2],"8.91 upbm affinity estimate (log intensity, higher = more binding, comparable within an allelic series)"
same,binding signal,[3],"8.89 upbm affinity estimate (log intensity, higher = more binding, comparable within an allelic series)"
same,binding signal,[4],"8.06 upbm affinity estimate (log intensity, higher = more binding, comparable within an allelic series)"
same,binding signal,[5],"8.95 upbm affinity estimate (log intensity, higher = more binding, comparable within an allelic series)"
same,binding signal,[6],"8.88 upbm affinity estimate (log intensity, higher = more binding, comparable within an allelic series)"
same,binding signal,[7],"8.89 upbm affinity estimate (log intensity, higher = more binding, comparable within an allelic series)"
same,binding signal,[8],"8.96 upbm affinity estimate (log intensity, higher = more binding, comparable within an allelic series)"
same,binding signal,[9],"9 upbm affinity estimate (log intensity, higher = more binding, comparable within an allelic series)"
same,binding signal,[10],"8.31 upbm affinity estimate (log intensity, higher = more binding, comparable within an allelic series)"
same,binding signal,[11],"9.05 upbm affinity estimate (log intensity, higher = more binding, comparable within an allelic series)"
same,binding signal,[12],"9.17 upbm affinity estimate (log intensity, higher = more binding, comparable within an allelic series)"
same,binding signal,[13],"8.2 upbm affinity estimate (log intensity, higher = more binding, comparable within an allelic series)"
same,binding signal,[14],"8.98 upbm affinity estimate (log intensity, higher = more binding, comparable within an allelic series)"
same,binding signal,[15],"8.96 upbm affinity estimate (log intensity, higher = more binding, comparable within an allelic series)"
same,binding signal,[16],"8.97 upbm affinity estimate (log intensity, higher = more binding, comparable within an allelic series)"
same,binding signal,[17],"8.85 upbm affinity estimate (log intensity, higher = more binding, comparable within an allelic series)"
same,binding signal,[18],"8.26 upbm affinity estimate (log intensity, higher = more binding, comparable within an allelic series)"
CCCCTGGA,binding signal,[1],"8.32 upbm affinity estimate (log intensity, higher = more binding, comparable within an allelic series)"
same,binding signal,[19],"7.92 upbm affinity estimate (log intensity, higher = more binding, comparable within an allelic series)"
same,binding signal,[20],"7.83 upbm affinity estimate (log intensity, higher = more binding, comparable within an allelic series)"
same,binding signal,[21],"8.01 upbm affinity estimate (log intensity, higher = more binding, comparable within an allelic series)"
same,binding signal,[13],"8.46 upbm affinity estimate (log intensity, higher = more binding, comparable within an allelic series)"
same,binding signal,[18],"8.4 upbm affinity estimate (log intensity, higher = more binding, comparable within an allelic series)"
CCAGGGGC,binding signal,[1],"7.85 upbm affinity estimate (log intensity, higher = more binding, comparable within an allelic series)"
same,binding signal,[22],"8.38 upbm affinity estimate (log intensity, higher = more binding, comparable within an allelic series)"
same,binding signal,[2],"8.79 upbm affinity estimate (log intensity, higher = more binding, comparable within an allelic series)"
same,binding signal,[3],"8.71 upbm affinity estimate (log intensity, higher = more binding, comparable within an allelic series)"
same,binding signal,[5],"8.85 upbm affinity estimate (log intensity, higher = more binding, comparable within an allelic series)"
same,binding signal,[6],"8.79 upbm affinity estimate (log intensity, higher = more binding, comparable within an allelic series)"
same,binding signal,[7],"8.77 upbm affinity estimate (log intensity, higher = more binding, comparable within an allelic series)"
same,binding signal,[8],"8.78 upbm affinity estimate (log intensity, higher = more binding, comparable within an allelic series)"
same,binding signal,[9],"8.85 upbm affinity estimate (log intensity, higher = more binding, comparable within an allelic series)"
same,binding signal,[11],"8.91 upbm affinity estimate (log intensity, higher = more binding, comparable within an allelic series)"
same,binding signal,[23],"7.15 upbm affinity estimate (log intensity, higher = more binding, comparable within an allelic series)"
same,binding signal,[24],"8.33 upbm affinity estimate (log intensity, higher = more binding, comparable within an allelic series)"
same,binding signal,[12],"8.83 upbm affinity estimate (log intensity, higher = more binding, comparable within an allelic series)"
same,binding signal,[13],"7.94 upbm affinity estimate (log intensity, higher = more binding, comparable within an allelic series)"
same,binding signal,[25],"7.67 upbm affinity estimate (log intensity, higher = more binding, comparable within an allelic series)"
same,binding signal,[14],"8.82 upbm affinity estimate (log intensity, higher = more binding, comparable within an allelic series)"
same,binding signal,[26],"10.2 upbm affinity estimate (log intensity, higher = more binding, comparable within an allelic series)"
same,binding signal,[15],"8.8 upbm affinity estimate (log intensity, higher = more binding, comparable within an allelic series)"
same,binding signal,[27],"7.59 upbm affinity estimate (log intensity, higher = more binding, comparable within an allelic series)"
same,binding signal,[16],"8.88 upbm affinity estimate (log intensity, higher = more binding, comparable within an allelic series)"
same,binding signal,[28],"7.73 upbm affinity estimate (log intensity, higher = more binding, comparable within an allelic series)"
same,binding signal,[17],"8.84 upbm affinity estimate (log intensity, higher = more binding, comparable within an allelic series)"
same,binding signal,[29],"8.39 upbm affinity estimate (log intensity, higher = more binding, comparable within an allelic series)"
same,binding signal,[30],"7.75 upbm affinity estimate (log intensity, higher = more binding, comparable within an allelic series)"
same,binding signal,[31],"10.3 upbm affinity estimate (log intensity, higher = more binding, comparable within an allelic series)"
same,binding signal,[18],"8.19 upbm affinity estimate (log intensity, higher = more binding, comparable within an allelic series)"
same,binding signal,[32],"7.65 upbm affinity estimate (log intensity, higher = more binding, comparable within an allelic series)"
same,binding signal,[33],"7.27 upbm affinity estimate (log intensity, higher = more binding, comparable within an allelic series)"
CTGGGGCA,binding signal,[1],"8.18 upbm affinity estimate (log intensity, higher = more binding, comparable within an allelic series)"
same,binding signal,[19],"8.13 upbm affinity estimate (log intensity, higher = more binding, comparable within an allelic series)"
same,binding signal,[20],"8.21 upbm affinity estimate (log intensity, higher = more binding, comparable within an allelic series)"
same,binding signal,[21],"8.17 upbm affinity estimate (log intensity, higher = more binding, comparable within an allelic series)"
same,binding signal,[13],"8.24 upbm affinity estimate (log intensity, higher = more binding, comparable within an allelic series)"
same,binding signal,[18],"8.28 upbm affinity estimate (log intensity, higher = more binding, comparable within an allelic series)"
TAACCTTA,binding signal,[1],"9.78 upbm affinity estimate (log intensity, higher = more binding, comparable within an allelic series)"
GTGGATTA,binding signal,[1],"13.3 upbm affinity estimate (log intensity, higher = more binding, comparable within an allelic series)"
same,binding signal,[34],"10.2 upbm affinity estimate (log intensity, higher = more binding, comparable within an allelic series)"
same,binding signal,[13],"13.3 upbm affinity estimate (log intensity, higher = more binding, comparable within an allelic series)"
same,binding signal,[35],"13.2 upbm affinity estimate (log intensity, higher = more binding, comparable within an allelic series)"
same,binding signal,[36],"10.8 upbm affinity estimate (log intensity, higher = more binding, comparable within an allelic series)"
same,binding signal,[18],"13.1 upbm affinity estimate (log intensity, higher = more binding, comparable within an allelic series)"

# Source: article PMC11006913
